Results: PubChem BioAssay (NCI)
This is part of a sample that, as a whole, favours compounds with a hit. Of some 83,000 tested, about 20% had one in any assay.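 Method: cells in 96-well plates; compound added at one concentration; 48 h incubation; percent growth measured; values under 10 scored active.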 A number with no mark means an inactive call. The source made the active and inactive calls.

Assays:
Test in all cases: NCI-60 one-dose screen, 48 h (100 = growth as untreated, 0 = no growth, -100 = all killed)
Conditions in all cases: 10 µM unless noted
SK-MEL-2 melanoma = system: SK-MEL-2 melanoma
EKVX NSCLC = system: EKVX NSCLC
SN12C renal = system: SN12C renal
UO-31 renal = system: UO-31 renal
TK-10 renal = system: TK-10 renal
ACHN renal = system: ACHN renal
CAKI-1 renal = system: CAKI-1 renal
A498 renal = system: A498 renal
CCRF-CEM leukemia = system: CCRF-CEM leukemia
MOLT-4 leukemia = system: MOLT-4 leukemia

SMILES	growth (SK-MEL-2 melanoma)	growth (EKVX NSCLC)	growth (SN12C renal)	growth (UO-31 renal)	growth (TK-10 renal)	growth (ACHN renal)	growth (CAKI-1 renal)	growth (A498 renal)	growth (CCRF-CEM leukemia)	growth (MOLT-4 leukemia)
c1cnc2c(-c3nc4ccc5[nH]ncc5c4c4c3CCCC4)c[nH]c2c1	58.5%	49.5%	27.4%	43.7%	50.1%	27.1%	57%	64.2%	11.4%	5.62% (active)
N=C(N)c1ccc(-c2ccc(-c3ccccc3)o2)cc1	-86.6% (active)	-18.1% (active)	-39.5% (active)	-82.2% (active)	-77.4% (active)	-65.9% (active)	-1.49% (active)	-21.9% (active)	-39.4% (active)	-56.2% (active)
Cc1ccccc1/C=C/C(=O)c1cccc(OCCCCOc2cccc(C(=O)/C=C/c3ccccc3C)c2)c1	103%	94.6%	90.7%	80.7%	101%	101%	86%	86%	104%	94.5%
CCOC(=O)NC(C)C	114%	105%	100%	81.5%	115%	100%	98.2%	117%	110%	82.9%
CS(=O)(=O)c1ccc(-c2cnn3ccc(-c4cccc(S(=O)(=O)C5CC5)c4)nc23)cc1	49.4%	67.4%	55.3%	49.8%	45.8%	54.7%	52.2%	30%	21.3%	15.3%
Cn1cc(-c2csc(-c3c[nH]c4ccccc34)n2)c2cnccc21	96.2%	7.91% (active)	43.5%	-64.4% (active)	55.4%	-4.48% (active)	-1.8% (active)	77.1%	-8.15% (active)	-5.2% (active)
COc1c(C(=O)Nc2ccc(C)c(Br)c2)ccc2ccccc12	102%	66.3%	96.8%	85.5%	103%	104%	71.9%	91.2%	91.3%	73.7%
Cc1c[n+](Cc2ccc3ccccc3c2)cn1Cc1ccc2ccccc2c1	-48.5% (active)	38.1%	7.56% (active)	77.6%	-4.54% (active)	89.5%	94%	50.1%	3.95% (active)	-3.59% (active)
Cc1ccc(Nc2cc(N)nc(N)n2)cc1Cl	103%	67.7%	104%	83.4%	111%	101%	81.6%	101%	96.6%	93.7%
Nc1n[nH]c2cccc(C#Cc3cccc(NC(=O)c4cc(F)cc(C(F)(F)F)c4)c3)c12	63.2%	92.8%	53.1%	36.8%	111%	64.7%	104%	57.1%	43%	48.1%
CCCNC(=O)Nc1ccc2cc3ccc(NC(=O)NCCC)cc3nc2c1	84.7%	97.8%	94.5%	76.1%	115%	78.1%	104%	71.4%	47.4%	84.8%
O=C(CSC(=S)n1cnnc1)NC(=O)c1ccccc1	106%	104%	103%	87.8%	101%	105%	104%	106%	99.2%	102%
COc1ccc(C/C(C)=C(\c2ccc(Cl)cc2)c2ccc(OCCN3CCCCC3)cc2)cc1	97%	102%	94.3%	73.9%	97%	92.3%	86.9%	120%	90.1%	75.4%
CN1CCN(C(=O)c2ccc(NC(=O)c3cc4c(nn3)NCCN4Cc3cc(Cl)ccc3Cl)cc2)CC1	78.8%	85.8%	74.9%	60.5%	92.1%	75.1%	75.1%	43.7%	42%	39.6%
COc1ccc(/C=C/C(=O)c2cc3c(N)c(C(=O)Nc4cccc5ccccc45)sc3nc2C)cc1	70.9%	92.4%	87.5%	62.7%	94.2%	71.8%	48.6%	44.2%	33.6%	100%
COc1ccc(/C=C(\C#N)n2nnc3cc(F)c(F)cc32)cc1	50.9%	51.9%	58.9%	52.8%	72.4%	55.4%	54.4%	76.2%	24.3%	22.4%
CC(C)=CC(=O)OCC(=O)O[C@@H]1C[C@]2(C(C)C)O[C@@]1(C)[C@@H]1CC[C@@H](C)[C@H]1[C@@H]2OC(=O)/C=C/c1ccccc1	89%	84.1%	39.8%	-64.7% (active)	95.5%	4.57% (active)	12.8%	-79.2% (active)	78.4%	79.1%
CCSC(SCC)c1ccc(Cl)cc1	116%	106%	99.7%	92.5%	116%	107%	82.9%	93.4%	108%	110%
O=C1c2ccc3c4c5ccc(c24)C(=O)N1CCCOCCCCOCCCNCc1ccc(cc1)CNCCCOCCCCOCCCN(C3=O)C5=O	-35.8% (active)	-63.1% (active)	-82.9% (active)	64.7%	21.6%	-65.7% (active)	-1.05% (active)	93.7%	-0.763% (active)	-12.3% (active)
COc1ccc(Nc2ncc(Br)c(NCCCNC(=O)C3CCCC3)n2)cc1	63.6%	47.3%	22%	-30.8% (active)	23.3%	19.8%	9.48% (active)	54.6%	27.1%	19.5%
COc1cc(OC)c(NC(=O)c2cc3ccccc3cc2O)cc1Cl	15.4%	38.4%	28.1%	-10.7% (active)	32.8%	22.7%	6.59% (active)	18.8%	26.9%	26.9%
COc1ccc(C(O)c2cc3c(N)c(C(=O)Nc4cccc(Br)c4)sc3nc2C)cc1 (stereo not drawn)	33.9%	46.2%	12.1%	22.9%	62.9%	19.8%	13.5%	-9.2% (active)	14.2%	15.8%
C/C(Cc1ccc(Cl)cc1)=C(\c1ccc(O)cc1)c1ccc(Cl)cc1	90.9%	83.9%	95.1%	85.1%	95.3%	99.5%	84.7%	116%	92.2%	81%
CC(C)(C)CC(C)(C)NC(=O)Nc1ncccc1OCc1ccccc1	83.5%	93.3%	89.5%	73.9%	96.3%	94.4%	80.2%	92.7%	94.2%	89.1%
COC(=O)C1Cc2ccccc2CN1C(=O)c1ccc2c(c1)Cc1ccccc1-2 (stereo not drawn)	47.4% [50 µM]	24.5% [50 µM]	38.5% [50 µM]	13.9% [50 µM]	52.2% [50 µM]	43.3% [50 µM]	28.7% [50 µM]	27.3% [50 µM]	32.1% [50 µM]	21.9% [50 µM]
Oc1c(Br)cc(Br)c2ccc(Cn3cc(-c4ccc(C(F)(F)F)cc4)nn3)nc12	90.9%	83.6%	71%	63.5%	99.1%	26.4%		96.8%	2.97% (active)	11.3%
O=C(/C=C/c1cn(-c2ccccc2)nc1-c1ccc(Cl)cc1)c1ccc(F)cc1	88.6%	116%	78.1%	63.3%	107%	77.7%		96.5%	40%	36.1%
